Assay results from PubChem BioAssay AID1159580 (chemical genetic matrix, 2015).
About 2,000 (36%) of roughly 5,500 compounds were called active. Roughly 18% stayed inconclusive and do not appear here. No stated cut-off is given here; in the data, active means normalized growth mostly below about 0.91 (no sharp cut-off); inconclusive means no clear call, values can overlap the other calls; inactive means mostly above about 0.92. Some of the results follow.

Experiment: chemical genetic growth profiling, strain panel (AID 1159580);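 further: tested at 20 µM; growth read once vehicle control cultures reached saturation at 30 °C; 1 = growth at the plate median or of vehicle wells; lower values mean less growth of the strain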
Conditions: growth OD

Measured: normalized growth

C/C=C(\C)C(=O)O[C@H]1C[C@@H](OC(C)=O)[C@@]2(C(=O)OC)CO[C@@H]3C2[C@]12CO[C@](O)(C(=O)OC)[C@H]2[C@](C)(C12O[C@@]1(C)[C@H]1C[C@@H]2OC2OC=C[C@@]21O)[C@@H]3O (some centres not stated)
inactive: S. cerevisiae deletion strains, locus YJR075W, strain HOC1, active compounds read low 0.998 | S. cerevisiae deletion strains, locus YKL009W, strain mrt4, active compounds read low 0.996 | S. cerevisiae deletion strains, locus YKL068W, active compounds read low 0.987 | S. cerevisiae deletion strains, locus YKL085W, strain MDH1 (second series), active compounds read low 0.998 | S. cerevisiae deletion strains, locus YKL085W, strain MDH1, active compounds read low 0.998 | S. cerevisiae deletion strains, locus YKL160W, strain elf1, active compounds read low 0.954 | S. cerevisiae deletion strains, locus YKL190W, strain CNB1, active compounds read low 0.997 | S. cerevisiae deletion strains, locus YKR001C, strain vps1, active compounds read low 0.988 | S. cerevisiae deletion strains, locus YKR026C, strain gcn3, active compounds read low 0.992 | S. cerevisiae deletion strains, locus YKR091W, strain srl3, active compounds read low 0.964 | S. cerevisiae deletion strains, locus YLL001W, strain dnm1, active compounds read low 0.965 | S. cerevisiae deletion strains, locus YLL026W, active compounds read low 0.978 | S. cerevisiae deletion strains, locus YLL041C, strain sdh2, active compounds read low 0.975 | S. cerevisiae deletion strains, locus YLR027C, strain aat2, active compounds read low 0.991 | S. cerevisiae deletion strains, locus YLR039C, strain RIC1, active compounds read low 1.04 | S. cerevisiae deletion strains, locus YLR058C, strain SHM2, active compounds read low 0.982 | S. cerevisiae deletion strains, locus YLR102C, strain apc9, active compounds read low 0.979 | S. cerevisiae deletion strains, locus YLR113W, strain HOG1, active compounds read low 1.02 | S. cerevisiae deletion strains, locus YLR221C, strain rsa3, active compounds read low 0.999 | S. cerevisiae deletion strains, locus YLR258W, strain gsy2, active compounds read low 0.969 | S. cerevisiae deletion strains, locus YLR262C, strain YPT6 (second series), active compounds read low 0.968 | S. cerevisiae deletion strains, locus YLR262C, strain YPT6, active compounds read low 1.03 | S. cerevisiae deletion strains, locus YLR268W, strain sec22, active compounds read low 0.913 | S. cerevisiae deletion strains, locus YLR320W, strain mms22, active compounds read low 0.992 | S. cerevisiae deletion strains, locus YLR330W, strain CHS5, active compounds read low 0.996 | S. cerevisiae deletion strains, locus YLR342W, strain FKS1 (second series), active compounds read low 1.05 | S. cerevisiae deletion strains, locus YLR342W, strain FKS1, active compounds read low 0.983 | S. cerevisiae deletion strains, locus YLR357W, strain rsc2, active compounds read low 0.978 | S. cerevisiae deletion strains, locus YLR370C, strain arc18, active compounds read low 0.987 | S. cerevisiae deletion strains, locus YLR371W, strain rom2, active compounds read low 0.971 | S. cerevisiae deletion strains, locus YLR384C, strain iki3, active compounds read low 0.976 | S. cerevisiae deletion strains, locus YLR418C, strain cdc73, active compounds read low 1 | S. cerevisiae deletion strains, locus YML016C, strain PPZ1, active compounds read low 0.985 | S. cerevisiae deletion strains, locus YML032C, strain rad52, active compounds read low 0.957 | S. cerevisiae deletion strains, locus YML120C, strain ndi1, active compounds read low 0.979 | S. cerevisiae deletion strains, locus YML124C, strain tub3, active compounds read low 0.99 | S. cerevisiae deletion strains, locus YMR058W, strain fet3, active compounds read low 0.973 | S. cerevisiae deletion strains, locus YMR078C, strain ctf18, active compounds read low 0.963 | S. cerevisiae deletion strains, locus YMR125W, strain sto1, active compounds read low 0.958 | S. cerevisiae deletion strains, locus YMR129W, active compounds read low 0.991 | S. cerevisiae deletion strains, locus YMR205C, strain PFK2, active compounds read low 0.984 | S. cerevisiae deletion strains, locus YMR223W, strain ubp8, active compounds read low 0.998 | S. cerevisiae deletion strains, locus YMR231W, strain pep5, active compounds read low 0.968 | S. cerevisiae deletion strains, locus YMR263W, strain SAP30, active compounds read low 0.987 | S. cerevisiae deletion strains, locus YMR307W, strain GAS1, active compounds read low 0.987 | S. cerevisiae deletion strains, locus YNL067W, strain RPL9B, active compounds read low 0.979 | S. cerevisiae deletion strains, locus YNL071W, strain lat1, active compounds read low 0.983 | S. cerevisiae deletion strains, locus YNL128W, strain TEP1, active compounds read low 0.993 | S. cerevisiae deletion strains, locus YNL153C, strain GIM3, active compounds read low 0.988 | S. cerevisiae deletion strains, locus YNL183C, strain NPR1, active compounds read low 0.972 | S. cerevisiae deletion strains, locus YNL209W, strain ssb2, active compounds read low 0.989 | S. cerevisiae deletion strains, locus YNL233W, strain BNI4, active compounds read low 0.98 | S. cerevisiae deletion strains, locus YNL248C, strain rpa49, active compounds read low 0.967 | S. cerevisiae deletion strains, locus YNL250W, strain rad50, active compounds read low 0.981 | S. cerevisiae deletion strains, locus YNL271C, strain bni1, active compounds read low 0.97 | S. cerevisiae deletion strains, locus YNL298W, strain CLA4, active compounds read low 0.968 | S. cerevisiae deletion strains, locus YNL307C, strain MCK1, active compounds read low 0.983 | S. cerevisiae deletion strains, locus YNL322C, strain KRE1 (second series), active compounds read low 0.977 | S. cerevisiae deletion strains, locus YNL322C, strain KRE1, active compounds read low 0.995 | S. cerevisiae deletion strains, locus YNR049C, strain mso1, active compounds read low 0.976 | S. cerevisiae deletion strains, locus YNR052C, strain pop2, active compounds read low 0.973 | S. cerevisiae deletion strains, locus YOL006C, strain TOP1, active compounds read low 0.926 | S. cerevisiae deletion strains, locus YOL012C, strain htz1 0.809 | S. cerevisiae deletion strains, locus YOL147C, strain pex11, active compounds read low 0.981 | S. cerevisiae deletion strains, locus YOR001W, strain rrp6, active compounds read low 0.995 | S. cerevisiae deletion strains, locus YOR061W, strain CKA2, active compounds read low 0.989 | S. cerevisiae deletion strains, locus YOR069W, strain VPS5, active compounds read low 0.982 | S. cerevisiae deletion strains, locus YOR070C, strain gyp1, active compounds read low 1 | S. cerevisiae deletion strains, locus YOR080W, strain dia2, active compounds read low 0.991 | S. cerevisiae deletion strains, locus YOR083W, strain WHI5, active compounds read low 0.968 | S. cerevisiae deletion strains, locus YOR106W, strain vam3, active compounds read low 0.938 | S. cerevisiae deletion strains, locus YOR136W, strain idh2, active compounds read low 0.974 | S. cerevisiae deletion strains, locus YOR144C, strain elg1, active compounds read low 0.973 | S. cerevisiae deletion strains, locus YOR184W, strain ser1, active compounds read low 0.967 | S. cerevisiae deletion strains, locus YOR231W, strain MKK1, active compounds read low 0.989 | S. cerevisiae deletion strains, locus YOR265W, strain rbl2, active compounds read low 0.984 | S. cerevisiae deletion strains, locus YOR270C, strain vph1, active compounds read low 0.93 | S. cerevisiae deletion strains, locus YOR290C, strain snf2, active compounds read low 0.946 | S. cerevisiae deletion strains, locus YOR316C, strain cot1, active compounds read low 0.977 | S. cerevisiae deletion strains, locus YPL051W, strain arl3, active compounds read low 0.98 | S. cerevisiae deletion strains, locus YPL055C, strain LGE1, active compounds read low 1.01 | S. cerevisiae deletion strains, locus YPL078C, strain atp4, active compounds read low 0.942 | S. cerevisiae deletion strains, locus YPL106C, strain sse1, active compounds read low 1 | S. cerevisiae deletion strains, locus YPL240C, strain hsp82, active compounds read low 0.985 | S. cerevisiae deletion strains, locus YPL241C, strain CIN2, active compounds read low 1 | S. cerevisiae deletion strains, locus YPL256C, strain CLN2, active compounds read low 0.971 | S. cerevisiae deletion strains, locus YPR119W, strain clb2, active compounds read low 0.991 | S. cerevisiae deletion strains, locus YPR141C, strain kar3, active compounds read low 0.977 | S. cerevisiae deletion strains, locus YPR163C, strain tif3, active compounds read low 0.97 | S. cerevisiae deletion strains, locus YPR167C, strain met16, active compounds read low 0.978 | S. cerevisiae deletion strains, strain wtn01, active compounds read low 0.948 | S. cerevisiae strains, strain wild type, active compounds read low 0.994
